# Assay results taken from PubChem BioAssay.
# The source made the active and inactive calls.
# Columns and labels:
# [1] = system: Human papillomavirus type 1a protein E7 (residues 44-93); assay: HPV1a E7 fragment binders on microarrays, primary screen, biochemical, small-molecule microarray, residues 44-93, 635 nm fluorescence (AID 1108); details: small-molecule microarray binding, fluorescence 635 nm; higher = more signal;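 note: E7 fragment applied at 1 µg/mL in TBST for 1 h at 4 C; score combines spot fluorescence with its signal to noise ratio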
# [2] = modulators of HCV replicon luciferase signal, primary screen, HCV replication inhibitor project, Huh7 cells, luciferase reporter (AID 1109); details: 48 h, higher = more signal;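 note: huh7 hepatoma cells harbouring a luciferase neomycin HCV replicon reporter; luciferase luminescence as measure of HCV replicon replication; test concentration not given here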
# [3] = molecular target: Left-right determination factor 2 (Homo sapiens) (UniProt O00292); assay: LEFTY2 binders on small-molecule microarrays, primary screen, biochemical, small-molecule microarray, 635 nm fluorescence scan (AID 1110); details: LEFTY2 binding, higher = more signal
# [4] = molecular target: Calmodulin-1 (Homo sapiens) (UniProt P0DP23); assay: CALM1 binders on microarrays, EGTA buffer, profiling panel, biochemical, small-molecule microarray, Cy5-labelled CALM1 (AID 1111); details: Cy5-CALM1 binding fluorescence, higher = more signal;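 note: labelled calmodulin applied in Tris saline Tween buffer holding calcium plus EGTA and DTT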
# [5] = molecular target: Calmodulin-1 (Homo sapiens) (UniProt P0DP23); assay: calcium-bound CALM1 binders on microarrays, profiling panel, artefact control for SMM control-protein annotation, biochemical, small-molecule microarray, Cy5-labelled CALM1, plus calcium (AID 1112); details: Cy5-CALM1 binding fluorescence, higher = more signal;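 note: score merges spot fluorescence with signal to noise from triplicate slides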
# [6] = small-molecule microarray binders of probe aWnt5a, primary screen, biochemical, biotinylated probe, 635/667 nm fluorescence (AID 1113); details: higher = more signal;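 note: score merges 667 nm fluorescence intensity with signal-to-noise per printed feature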
# [7] = small-molecule microarray binders of probe aShh, primary screen, biochemical, biotinylated probe, 635/667 nm fluorescence (AID 1114); details: higher = more signal;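 note: probe is biotin-labelled aShh protein from a stem cell growth factor screen; measures binding of labelled protein to compounds printed on the slide; score merges feature fluorescence at 667 nm with signal-to-noise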
# [8] = small-molecule microarray binders of probe aNog, primary screen, biochemical, biotinylated probe, 635/667 nm fluorescence (AID 1115); details: higher = more signal;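 note: probe is biotinylated aNog protein used at 0.15 µg/mL for 1 h at 4 C; z-score combines 667 nm fluorescence of each spot with its signal to noise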
# [9] = molecular target: Torsin-1A-interacting protein 1 (Homo sapiens) (UniProt Q5JTV8); assay: LAP1 binders from COS7 cell lysate, primary screen, small-molecule microarray, 635/667 nm fluorescence (AID 1116); details: COS7-hLAP1 lysate binding, 635 nm fluorescence, higher = more signal
# [10] = molecular target: Alpha-bungarotoxin (Bungarus multicinctus) (UniProt P60615); assay: alpha-bungarotoxin binders on microarray, profiling panel, artefact control for SMM control protein annotation, biochemical, small-molecule microarray, Alexa647 label, 635/667 nm fluorescence (AID 1117); details: alpha-BTX-A647 binding fluorescence, higher = more signal
# [11] = molecular target: Albumin (Bos taurus) (UniProt P02769); assay: bovine serum albumin binders on microarray, profiling panel, artefact control for SMM control protein annotation, biochemical, small-molecule microarray, Alexa647 label, 635/667 nm fluorescence (AID 1118); details: BSA-A647 binding, fluorescence 635 nm, higher = more signal;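 note: score merges 667 nm emission intensity and signal-to-noise per printed compound spot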
# [12] = small-molecule microarray binders of probe aXIP, primary screen, biochemical, NeuroSMM set, 635/667 nm fluorescence (AID 1119); details: higher = more signal, called active from +8 up or from −8 down;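 note: probe is the protein aXip251-270 applied at 1 µg/mL to compound-printed slides; binding of probe to printed compounds measured as 667 nm fluorescence plus signal to noise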
# [13] = small-molecule binders of probe aNOTCH3, primary screen, biochemical, small-molecule microarray, 635/667 nm fluorescence (AID 1120); details: higher = more signal;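 note: probe is a biotin-tagged antibody raised against NOTCH3 rather than NOTCH3 protein; score merges spot fluorescence near 667 nm with spot signal to noise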
# [14] = small-molecule binders of probe aNOTCH2, primary screen, biochemical, small-molecule microarray, 635/667 nm fluorescence (AID 1121); details: higher = more signal;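 note: score merges feature fluorescence read at 667 nm with its signal to noise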
# [15] = molecular target: Carbonic anhydrase 2 (Homo sapiens) (UniProt P00918); assay: CAII small-molecule binders, profiling panel, biochemical, small-molecule microarray, Alexa647-labelled CAII (AID 1122); details: CAII-A647 binding fluorescence, higher = more signal
# [16] = COS7 lysate on small-molecule microarray, probe aHis, 635 nm (AID 1123); details: COS7 cell lysate, fluorescence, higher = more signal;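 note: z-score combines 667nm fluorescence intensity with signal-to-noise per printed compound spot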
# [17] = compound binding in COS7 lysate, probe aLAP1, primary screen, cell lysate, small-molecule microarray (AID 1124); details: probe aLAP1, fluorescence, higher = more signal;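 note: lysate comes from COS7 cells expressing LAP1 and is applied at 0.3 µg/mL; score merges spot fluorescence near 667 nm with signal-to-noise over triplicate slides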
# [18] = system: Sam68 (KHDRBS1); assay: Sam68 small-molecule binders, primary screen, biochemical, small-molecule microarray, 635 nm fluorescence (AID 1125); details: small-molecule microarray binding, higher = more signal;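 note: score merges 667 nm channel intensity with signal to noise over triplicate slides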
# [19] = system: Chordin-like protein 2 (CHRDL2); assay: CHRDL2 small-molecule binders, primary screen, biochemical, small-molecule microarray, 635 nm fluorescence (AID 1126); details: small-molecule microarray binding, fluorescence 635 nm; higher = more signal;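 note: printed compound slides probed with Chrdl2 protein at 4 µg/mL for 1 h at 4 C; score merges 667 nm emission intensity with signal to noise over three replicate slides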
# [20] = molecular target: Concanavalin-A (Canavalia ensiformis) (UniProt P02866); assay: ConA small-molecule binders, primary screen, artefact control for SMM control protein annotation, biochemical, small-molecule microarray, Alexa647 label, 635 nm (AID 1127); details: ConA-A647 binding fluorescence, higher = more signal;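 note: z combines 667 nm emission intensity with signal-to-noise across three replicate slides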
# Sequence of Concanavalin-A (Canavalia ensiformis) (P02866 whole entry, looked up): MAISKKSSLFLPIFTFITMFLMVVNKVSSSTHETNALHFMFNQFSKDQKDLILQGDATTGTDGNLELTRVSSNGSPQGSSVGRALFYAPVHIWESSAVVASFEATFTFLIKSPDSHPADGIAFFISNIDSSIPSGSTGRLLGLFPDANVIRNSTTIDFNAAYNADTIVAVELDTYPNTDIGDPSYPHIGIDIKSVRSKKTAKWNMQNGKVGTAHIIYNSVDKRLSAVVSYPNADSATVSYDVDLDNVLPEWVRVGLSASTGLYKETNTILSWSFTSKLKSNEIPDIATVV
# Sequence of Alpha-bungarotoxin (Bungarus multicinctus) (P60615 whole entry, looked up): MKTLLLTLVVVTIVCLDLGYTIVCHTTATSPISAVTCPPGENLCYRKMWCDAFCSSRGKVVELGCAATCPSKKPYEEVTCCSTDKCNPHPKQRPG
# Sequence of Torsin-1A-interacting protein 1 (Homo sapiens) (Q5JTV8 whole entry, looked up): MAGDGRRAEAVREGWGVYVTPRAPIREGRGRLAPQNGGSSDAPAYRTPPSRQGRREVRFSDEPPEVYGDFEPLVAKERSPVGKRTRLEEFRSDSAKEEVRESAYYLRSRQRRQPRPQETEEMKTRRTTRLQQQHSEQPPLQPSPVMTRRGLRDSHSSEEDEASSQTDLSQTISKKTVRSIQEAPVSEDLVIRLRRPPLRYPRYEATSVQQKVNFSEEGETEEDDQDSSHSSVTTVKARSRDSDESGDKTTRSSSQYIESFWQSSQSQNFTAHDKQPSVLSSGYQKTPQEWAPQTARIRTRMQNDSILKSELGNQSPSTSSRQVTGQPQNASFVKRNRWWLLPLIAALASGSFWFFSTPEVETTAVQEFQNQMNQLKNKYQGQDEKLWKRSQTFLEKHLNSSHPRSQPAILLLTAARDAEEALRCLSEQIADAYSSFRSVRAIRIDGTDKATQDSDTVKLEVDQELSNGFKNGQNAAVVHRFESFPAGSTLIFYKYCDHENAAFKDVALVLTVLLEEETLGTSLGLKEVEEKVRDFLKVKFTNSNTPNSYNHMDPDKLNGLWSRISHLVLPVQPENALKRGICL
# Sequence of Albumin (Bos taurus) (P02769 whole entry, looked up): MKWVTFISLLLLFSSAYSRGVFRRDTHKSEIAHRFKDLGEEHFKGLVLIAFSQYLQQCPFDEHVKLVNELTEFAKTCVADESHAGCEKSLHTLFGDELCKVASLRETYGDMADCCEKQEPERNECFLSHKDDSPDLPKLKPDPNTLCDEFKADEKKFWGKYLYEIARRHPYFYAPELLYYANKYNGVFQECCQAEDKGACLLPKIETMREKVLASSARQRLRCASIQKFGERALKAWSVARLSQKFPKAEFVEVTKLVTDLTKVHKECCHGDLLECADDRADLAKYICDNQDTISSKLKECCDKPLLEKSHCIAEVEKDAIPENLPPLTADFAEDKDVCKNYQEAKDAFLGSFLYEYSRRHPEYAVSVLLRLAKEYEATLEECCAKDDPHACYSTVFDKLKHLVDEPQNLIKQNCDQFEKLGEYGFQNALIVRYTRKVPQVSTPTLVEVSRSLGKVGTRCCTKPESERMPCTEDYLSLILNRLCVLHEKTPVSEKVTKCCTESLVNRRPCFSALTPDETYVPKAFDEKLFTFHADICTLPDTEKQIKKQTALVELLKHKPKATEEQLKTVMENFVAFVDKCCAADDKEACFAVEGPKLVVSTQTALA
# Sequence of Left-right determination factor 2 (Homo sapiens) (O00292 whole entry, looked up): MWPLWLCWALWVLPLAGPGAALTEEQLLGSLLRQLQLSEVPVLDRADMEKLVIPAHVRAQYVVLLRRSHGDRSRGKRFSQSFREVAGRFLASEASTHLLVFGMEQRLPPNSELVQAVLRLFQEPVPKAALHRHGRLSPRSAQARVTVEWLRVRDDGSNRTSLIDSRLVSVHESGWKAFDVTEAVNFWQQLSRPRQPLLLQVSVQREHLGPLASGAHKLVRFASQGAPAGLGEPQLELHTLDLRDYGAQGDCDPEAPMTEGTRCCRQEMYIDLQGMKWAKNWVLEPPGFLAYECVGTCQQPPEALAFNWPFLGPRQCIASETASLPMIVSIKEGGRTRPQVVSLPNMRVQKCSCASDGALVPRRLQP
SMILES,composite z-score [1],z-score [2],composite z-score [3],composite z-score [4],composite z-score [5],composite z-score [6],composite z-score [7],composite z-score [8],composite z-score [9],composite z-score [10],composite z-score [11],composite Z-score [12],composite z-score [13],composite z-score [14],composite z-score [15],composite z-score [16],composite z-score [17],composite z-score [18],composite z-score [19],composite z-score [20]
COC(=O)c1nc2oc1CC[C@@H](CO)NC(=O)N(C)Cc1cn(nn1)C[C@H](Cc1ccccc1)NC2=O,-0.205,1.34,-1.11,-0.423,0.376,-0.129,0.0639,0.582,0.481,0.981,0.775,-0.275 (inactive),-0.256,-0.152,0.942,1.02,0.483,0.178,0.376,0.667
O=C(NCCN1CCOCC1)[C@@H]1c2ccccc2C(=O)N(Cc2cc(F)cc(C(F)(F)F)c2)[C@H]1c1ccc(CO)cc1,1.44,-1.33,-1.61,-0.346,0.0296,-0.124,-0.214,-0.0949,0.812,-0.444,-0.265,-0.543 (inactive),0.49,-0.222,0.724,2.53,-0.062,0.463,-1.55,-0.287
C=CCC(OC(C)=O)[C@@H]1[C@@H](N(Cc2ccc(-c3ccccc3)cc2)C(=O)c2ccc(C)cc2)c2cc(OCCCO)ccc2N1C(=O)c1ccc2ccccc2n1 (stereo not given in full),-0.6,-0.41,0.755,-0.248,0.24,-0.14,-0.181,0.496,0.234,-0.0983,-0.361,-0.181 (inactive),0.246,-0.0134,0.0144,0.249,-0.446,-0.44,0.0539,-1.78
[N-]=[N+]=Nc1ccccc1[C@H]1OC(c2ccc(OCCCO)cc2)=N[C@@]1(CCS(=O)(=O)c1ccccc1)C(=O)N1CCOCC1,0.946,0.384,0.52,2.15,1.24,0.318,1.39,1.28,2.1,3.35,1.08,1.23 (inactive),0.586,0.358,0.522,2.65,0.603,1.3,-0.409,1.22
O=C1C2C=CC(C(O)c3ccc(-c4ccccc4)s3)N(Nc3ccccc3F)C2C(=O)N1c1ccccc1 (stereo not given),1.37,1.78,-0.0452,1.95,1.24,-0.0758,0.274,-0.54,0.599,1.21,0.822,0.446 (inactive),0.113,0.149,0.69,2.09,0.335,1.29,-0.0798,1.12
